High-throughput results: PubChem, National Center for Advancing Translational Sciences (NCATS)
POLI inh – inhibitors of human DNA polymerase iota; Q9UNA4; Pol iota fluorescent replication assay, 10 min; Potency, µM (titrated, usually from 115 µM), actives largely listed as inhibitors; 1% of 390,000 active; AID 588590
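Fluorescent replication assay read twice, at 0 min and 10 min after adding 50 nM (final) substrate. Enzyme (10 nM) and compounds were first incubated 15 min at room temperature; enzyme-free buffer wells were negative controls.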
WRN inhibitor – WRN helicase (human) inhibition. Q14191. WRN helicase unwinding, fluorescent forked duplex, kinetic. Potency, µM (top dose mostly 114 µM), most hits filed as inhibitors. 0.46% of 360,000 active. AID 651768; also: nearly all actives have a fitted effect of over 55% in size
Target sequence (Q14191 whole entry, looked up): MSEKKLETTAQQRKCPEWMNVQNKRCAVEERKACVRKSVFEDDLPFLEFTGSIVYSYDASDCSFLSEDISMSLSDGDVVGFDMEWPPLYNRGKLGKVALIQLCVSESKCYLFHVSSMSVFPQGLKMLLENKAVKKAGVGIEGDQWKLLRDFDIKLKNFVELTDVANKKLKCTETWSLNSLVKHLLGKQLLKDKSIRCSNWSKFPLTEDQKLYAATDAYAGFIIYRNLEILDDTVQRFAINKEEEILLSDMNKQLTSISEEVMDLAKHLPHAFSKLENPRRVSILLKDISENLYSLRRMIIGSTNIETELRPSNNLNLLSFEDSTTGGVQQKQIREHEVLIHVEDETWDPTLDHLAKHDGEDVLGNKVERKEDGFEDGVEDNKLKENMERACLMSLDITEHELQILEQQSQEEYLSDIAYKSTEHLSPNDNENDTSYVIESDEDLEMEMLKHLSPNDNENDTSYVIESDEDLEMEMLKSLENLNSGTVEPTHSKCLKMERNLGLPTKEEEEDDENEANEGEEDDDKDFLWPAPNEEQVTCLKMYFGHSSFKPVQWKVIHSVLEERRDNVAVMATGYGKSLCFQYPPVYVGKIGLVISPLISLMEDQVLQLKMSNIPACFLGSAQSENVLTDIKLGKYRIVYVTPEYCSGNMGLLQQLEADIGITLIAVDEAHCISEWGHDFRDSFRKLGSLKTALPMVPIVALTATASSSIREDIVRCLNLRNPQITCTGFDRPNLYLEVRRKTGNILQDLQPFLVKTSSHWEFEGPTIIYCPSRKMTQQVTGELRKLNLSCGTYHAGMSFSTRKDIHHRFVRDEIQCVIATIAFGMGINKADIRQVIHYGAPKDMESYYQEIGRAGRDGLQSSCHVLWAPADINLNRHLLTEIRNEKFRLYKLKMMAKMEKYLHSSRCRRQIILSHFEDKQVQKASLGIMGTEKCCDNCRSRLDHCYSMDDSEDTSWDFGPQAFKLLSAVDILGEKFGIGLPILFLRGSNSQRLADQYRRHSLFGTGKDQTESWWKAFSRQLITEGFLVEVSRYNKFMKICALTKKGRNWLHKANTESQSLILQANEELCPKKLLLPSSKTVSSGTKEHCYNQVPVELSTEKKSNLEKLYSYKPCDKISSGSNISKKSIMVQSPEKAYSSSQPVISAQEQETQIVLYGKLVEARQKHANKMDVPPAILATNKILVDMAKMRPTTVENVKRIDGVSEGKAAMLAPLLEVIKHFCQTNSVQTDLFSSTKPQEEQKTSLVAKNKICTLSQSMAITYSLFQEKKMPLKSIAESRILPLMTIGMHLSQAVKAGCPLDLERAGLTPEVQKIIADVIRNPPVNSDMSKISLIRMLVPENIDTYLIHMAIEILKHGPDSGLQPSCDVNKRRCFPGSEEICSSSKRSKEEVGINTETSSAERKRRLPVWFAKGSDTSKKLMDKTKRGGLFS
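WRN at 20 nM final was preincubated with compound for 15 min at room temperature; reaction started with 100 nM forked duplex oligonucleotide carrying fluorophore and quencher plus 2 mM ATP (final). Unwinding followed kinetically by red fluorescence (ex 525/em 598 nm).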
Pol eta inh – DNA polymerase eta (human) inhibition; Q9Y253; recombinant Pol eta, fluorescent DNA replication assay; Potency, µM (top dose mostly 114 µM), usual class: inhibitors; 1.2% of 390,000 active; AID 588591
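Pol eta at 10 nM preincubated with compounds 15 min at room temperature; reaction started with fluorescent substrate (50 nM final) and read kinetically at 0 and 10 min.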
FEN1 inhibitor – inhibitors of human flap endonuclease 1 | P39748 | Recombinant FEN1 flap cleavage, fluorescence, 15 min | Potency, µM (doses to about 114 µM), hits mostly inhibitors | 0.35% of 390,000 active; also: nearly all actives have a fitted effect of over 65% in size
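Potency values derive from four-parameter Hill fits of normalized qHTS data. The reaction used 10 nM FEN1 preincubated 15 min at room temperature with compound, then 50 nM DNA substrate, read at 0 and 15 min.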
Pol kappa inh – inhibitors of human DNA polymerase kappa; Q9UBT6; purified Pol kappa, fluorescent DNA synthesis assay, 10 min; Potency, µM (titrated, usually from 107 µM), actives largely listed as inhibitors; 0.53% of 400,000 active; AID 588579
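Kinetic fluorescence screen: compound preincubated 15 min RT with 10 nM enzyme; 50 nM substrate (final) initiates; reads at 0/10 min.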
POLB inh – DNA polymerase beta (human) inhibition; P06746; Pol beta primer extension/strand displacement, fluorescence kinetic; Potency, µM (doses to about 114 µM), hits mostly inhibitors; 1.3% of 340,000 active; AID 485314
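Human Pol beta at 10 nM; strand-displacement substrate 50 nM final. Compound exposure 15 min at room temperature before start, reaction 10 min at room temperature.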
Each line names hits and unclear results; the compound was inactive in the other large screens. A selection: hits, their analogues and other compounds. The true share with any hit is near 2.4%. Calls follow the shape of the dose curve; as a rule, active = well fitted curve in the direction sought with a large enough effect; inconclusive = small, poorly fitted or top-dose-only effect, or another doubt; inactive = no such curve, though single readings can be large; an effect the other way counts as inactive or inconclusive.

COc1ccc(/C=C2/C(=O)NC(=O)N(Cc3ccco3)C2=O)cc1	POLB inh 10µM (no result: POLI inh, WRN inhibitor, Pol eta inh, FEN1 inhibitor, Pol kappa inh)
Cc1ccc(CNC(=O)C(=O)NCC(c2cccnc2)N2CCN(c3ccc(F)cc3)CC2)cc1 (centres undefined)	POLB inh inconclusive (no result: WRN inhibitor)
CC1(C)CC(=O)C(C2(O)C(=O)NC(=O)NC2=O)=C(O)C1	POLI inh 8.91µM
Cc1c(OC(=O)N(C)C)ccc2c1O/C(=C\c1ccco1)C2=O	POLB inh 50.1µM
C[C@]12CC[C@H]3[C@@H](CC[C@@]45O[C@@H]4C(=O)C(C#N)C[C@]35C)[C@@H]1CC[C@@H]2O (some centres undefined)	none (no result: POLI inh, WRN inhibitor, Pol eta inh, FEN1 inhibitor, POLB inh)
CN1CCN(c2ccc(/C=C3\C(=O)NC(=S)N(c4cccc(Br)c4)C3=O)o2)CC1	POLI inh inconclusive, WRN inhibitor inconclusive, Pol eta inh inconclusive, FEN1 inhibitor inconclusive
CCOP(=S)(OCC)OCCSCC	none (no result: POLI inh, WRN inhibitor, Pol eta inh, FEN1 inhibitor, POLB inh)
CC(C)c1ccc(N2C(=O)NC(=O)/C(=C\c3cnc(-c4ccccc4)nc3)C2=O)cc1	WRN inhibitor inconclusive
CCOP(=S)(OCC)Oc1ccc(Cl)cc1Cl	none (no result: POLI inh, WRN inhibitor, Pol eta inh, FEN1 inhibitor, POLB inh)
CN1/C(=C\C=C\C2=[N+](C)c3ccc4ccccc4c3C2(C)C)C(C)(C)c2ccccc21	POLB inh 79.4µM (no result: POLI inh, WRN inhibitor, Pol eta inh, FEN1 inhibitor, Pol kappa inh)
CC(C)N(CC[C@@](C(N)=O)(c1ccccc1)c1ccccn1)C(C)C	none (no result: POLI inh, WRN inhibitor, Pol eta inh, FEN1 inhibitor, POLB inh)
CCOC(=O)c1ccc(NC(=O)c2c(O)[nH]c(=O)[nH]c2=O)cc1	Pol eta inh inconclusive, POLB inh 20µM
Cc1ccc(CCNC(=O)Cn2nc(C)c3c(C)n(-c4ccc(C)cc4)nc3c2=O)cc1	Pol eta inh inconclusive, POLB inh 79.4µM (no result: WRN inhibitor)
Cc1ccc(S(=O)(=O)N(CC(=O)N/N=C\c2cccs2)c2cccc3cccnc23)cc1	POLI inh inconclusive, Pol eta inh inconclusive, POLB inh 39.8µM
CC(=O)C1CCC2C3CCC4CC(O)CCC4(C)C3CC(O)C12C (centres undefined)	none (no result: POLI inh, WRN inhibitor, Pol eta inh, FEN1 inhibitor, POLB inh)
Oc1c(Cl)cc(Cl)cc1CN1CCN(Cc2ccccc2)CC1	POLI inh 31.6µM
FC(F)OC(F)(F)C(F)Cl (centres undefined)	none (no result: POLI inh, WRN inhibitor, Pol eta inh, FEN1 inhibitor, POLB inh)
Clc1ccc(COC(Cn2ccnc2)c2ccc(Cl)cc2Cl)cc1 (centres undefined)	FEN1 inhibitor inconclusive, Pol kappa inh inconclusive
CSc1ncc(/C=C2/C(=O)NC(=O)N(c3ccc(C(C)C)cc3)C2=O)cn1	WRN inhibitor 50.1µM
Cc1ccc(N2C(=O)/C(=C/c3ccc(CN(CCC#N)S(C)(=O)=O)o3)C(=O)NC2=S)cc1C	POLB inh 20µM (no result: POLI inh, WRN inhibitor, Pol eta inh, FEN1 inhibitor, Pol kappa inh)
CC12CCC3C4CCC(=O)C(O)=C4CCC3C1CCC2OC(=O)CCC1CCCC1 (centres undefined)	none (no result: POLI inh, WRN inhibitor, Pol eta inh, FEN1 inhibitor, POLB inh)
CCCCN1C(=O)NC(=O)/C(=C/c2cnc(SC)nc2)C1=O	WRN inhibitor 39.8µM
N#C/C(=C\c1ccc(O)c(O)c1)C(=O)NCCCNC(=O)/C(C#N)=C/c1ccc(O)c(O)c1	POLI inh 0.112µM, Pol eta inh 0.112µM, Pol kappa inh 0.299µM, POLB inh 0.126µM (no result: WRN inhibitor, FEN1 inhibitor)
CN(C)c1ccc(C=C2C(=O)NC(=S)NC2=O)cc1	WRN inhibitor 35.5µM, FEN1 inhibitor inconclusive (no result: POLB inh)
Cc1cc(/C=C2\C(=O)NC(=O)N(Cc3ccccc3)C2=O)c(C)n1C1CC1	POLI inh inconclusive, POLB inh inconclusive
O=C1NC(=O)N(c2ccc3c(c2)OCO3)C(=O)/C1=C/c1ccc(N2CCCCC2)o1	POLI inh inconclusive
N#C/C(=C/c1ccc(O)c(O)c1)C(N)=S	Pol kappa inh 1.68µM (no result: POLI inh, WRN inhibitor, Pol eta inh, FEN1 inhibitor, POLB inh)
CC(C)n1cnc2c(C(=O)N[C@H]3CN4CCC3CC4)cc(Cl)cc21	none (no result: POLI inh, WRN inhibitor, Pol eta inh, FEN1 inhibitor, POLB inh)
CCOC(=O)C1CCN(/C=C2/C(=O)NC(=O)N(Cc3ccco3)C2=O)CC1	POLI inh 17.8µM, WRN inhibitor inconclusive, Pol eta inh 7.08µM, Pol kappa inh 35.5µM, POLB inh 22.4µM
CC(C)c1ccc(N2C(=O)NC(=O)/C(=C/c3cnc(-c4ccccc4)nc3)C2=O)cc1	WRN inhibitor 50.1µM
CN1CCCCC1c1cccnc1 (centres undefined)	none (no result: POLI inh, WRN inhibitor, Pol eta inh, FEN1 inhibitor, POLB inh)
